In PubChem BioAssay:
Activity calls are given as the source filed them.

How the values were obtained:
[1] = optical density shifts of acrAB sulA E. coli – strain DRC41, OD650, 48 h, E. coli filamentation inducer project, primary screen (AID 1152); conditions: higher = more signal, called active from +8 up or from −8 down;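 note: E. coli MC1000 strain DRC41 lacking acrAB efflux pump and sulA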
[2] = probe aLefty1 binding on compound microarray – biochemical, small-molecule microarray, 635/667 nm fluorescence, primary screen (AID 1153); conditions: higher = more signal;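 note: score merges spot fluorescence with signal-to-noise ratio from the scanned slide images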
[3] = plasmodial surface anion channel blockers, osmotic lysis – cell-based, P. falciparum Indochina, OD700, 1 h, primary screen (AID 1154); conditions: P. falciparum Indochina infected RBC osmotic lysis, higher = more signal, called active from +8 up or from −8 down
[4] = plasmodial surface anion channel blockers, osmotic lysis – cell-based, P. falciparum Indochina, OD700, 2 h, primary screen (AID 1155);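 note: lysis reports solute entry through the parasite surface anion channel PSAC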; conditions: P. falciparum Indochina infected erythrocytes, higher = more signal, called active from +8 up or from −8 down
[5] = changes in parasitized red cell lysis, either direction – P. falciparum Indochina, OD700, 3 h, PSAC antagonist project, primary screen (AID 1156); conditions: P. falciparum-infected erythrocytes, osmotic lysis, higher = more signal, called active from +8 up or from −8 down
[6] = plasmodial surface anion channel blockers, osmotic lysis – cell-based, P. falciparum Indochina, OD700, 18 h, primary screen (AID 1157); conditions: P. falciparum Indochina infected erythrocytes, osmotic lysis OD700, 18 h; higher = more signal, called active from +8 up or from −8 down
[7] = S6 kinase pathway phospho-S6 level changes – cell-based, A549, cytoblot, luminescence, serum-stimulated, primary screen (AID 1158); conditions: 5 h, higher = more signal;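 note: serum-stimulated A549 lung adenocarcinoma cells; signal is phosphorylated S6 detected by cytoblot immunostaining with HRP secondary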
[8] = target: NADPH oxidase 2 (Homo sapiens) (UniProt P04839); test: compounds shifting NOX2 Amplex Red fluorescence – cell-based, HEK293-NOX2, PMA-stimulated, NOX inhibitor project, primary screen (AID 1159); conditions: 45 min, higher = more signal, called active from +8 up or from −8 down; note: test concentration not given here
NADPH oxidase 2 (Homo sapiens), sequence (P04839 whole entry, looked up): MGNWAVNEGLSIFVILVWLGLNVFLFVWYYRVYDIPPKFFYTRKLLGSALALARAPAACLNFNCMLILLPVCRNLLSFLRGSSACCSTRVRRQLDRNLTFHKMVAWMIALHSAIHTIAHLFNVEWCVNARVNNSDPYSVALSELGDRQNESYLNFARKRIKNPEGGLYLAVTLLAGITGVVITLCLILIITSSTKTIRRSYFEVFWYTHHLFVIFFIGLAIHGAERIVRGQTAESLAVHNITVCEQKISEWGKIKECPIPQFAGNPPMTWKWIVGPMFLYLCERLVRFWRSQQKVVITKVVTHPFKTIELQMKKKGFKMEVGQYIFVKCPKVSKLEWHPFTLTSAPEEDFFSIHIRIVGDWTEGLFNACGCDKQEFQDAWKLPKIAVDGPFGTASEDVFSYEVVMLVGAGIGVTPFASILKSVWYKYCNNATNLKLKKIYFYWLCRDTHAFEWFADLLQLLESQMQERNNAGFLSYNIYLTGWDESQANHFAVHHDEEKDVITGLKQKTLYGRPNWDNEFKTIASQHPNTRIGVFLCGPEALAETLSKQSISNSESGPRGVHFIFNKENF

[9] = target: NADPH oxidase 4 (Homo sapiens) (UniProt Q9NPH5); test: compounds shifting NOX4 Amplex Red fluorescence – cell-based, HEK293-NOX4, tetracycline-induced, NOX inhibitor project, primary screen (AID 1160); conditions: HEK293-NOX4, Amplex Red H2O2 fluorescence, 45 min; higher = more signal, called active from +8 up or from −8 down
NADPH oxidase 4 (Homo sapiens), sequence (Q9NPH5 whole entry, looked up): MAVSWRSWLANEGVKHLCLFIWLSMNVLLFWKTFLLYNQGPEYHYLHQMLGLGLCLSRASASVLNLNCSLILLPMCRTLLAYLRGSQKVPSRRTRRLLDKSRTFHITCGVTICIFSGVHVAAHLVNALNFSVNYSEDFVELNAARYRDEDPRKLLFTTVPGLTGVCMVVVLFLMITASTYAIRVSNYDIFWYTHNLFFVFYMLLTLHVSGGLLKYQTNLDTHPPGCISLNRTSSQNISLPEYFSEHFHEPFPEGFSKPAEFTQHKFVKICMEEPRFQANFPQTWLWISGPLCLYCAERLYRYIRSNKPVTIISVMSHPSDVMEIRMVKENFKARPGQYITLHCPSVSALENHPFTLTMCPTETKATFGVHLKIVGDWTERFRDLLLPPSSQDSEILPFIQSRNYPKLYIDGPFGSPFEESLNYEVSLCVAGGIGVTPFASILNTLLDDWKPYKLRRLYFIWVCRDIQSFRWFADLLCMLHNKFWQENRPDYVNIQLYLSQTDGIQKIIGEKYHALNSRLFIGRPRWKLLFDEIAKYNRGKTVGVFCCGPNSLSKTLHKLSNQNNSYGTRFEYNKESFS

[10] = target: NADPH oxidase 5 (Homo sapiens) (UniProt Q96PH1); test: compounds shifting NOX5 Amplex Red fluorescence – cell-based, HEK293-NOX5, NOX inhibitor project, primary screen (AID 1161); conditions: HEK293-NOX5, ionomycin, 45 min, higher = more signal
NADPH oxidase 5 (Homo sapiens), sequence (Q96PH1 whole entry, looked up): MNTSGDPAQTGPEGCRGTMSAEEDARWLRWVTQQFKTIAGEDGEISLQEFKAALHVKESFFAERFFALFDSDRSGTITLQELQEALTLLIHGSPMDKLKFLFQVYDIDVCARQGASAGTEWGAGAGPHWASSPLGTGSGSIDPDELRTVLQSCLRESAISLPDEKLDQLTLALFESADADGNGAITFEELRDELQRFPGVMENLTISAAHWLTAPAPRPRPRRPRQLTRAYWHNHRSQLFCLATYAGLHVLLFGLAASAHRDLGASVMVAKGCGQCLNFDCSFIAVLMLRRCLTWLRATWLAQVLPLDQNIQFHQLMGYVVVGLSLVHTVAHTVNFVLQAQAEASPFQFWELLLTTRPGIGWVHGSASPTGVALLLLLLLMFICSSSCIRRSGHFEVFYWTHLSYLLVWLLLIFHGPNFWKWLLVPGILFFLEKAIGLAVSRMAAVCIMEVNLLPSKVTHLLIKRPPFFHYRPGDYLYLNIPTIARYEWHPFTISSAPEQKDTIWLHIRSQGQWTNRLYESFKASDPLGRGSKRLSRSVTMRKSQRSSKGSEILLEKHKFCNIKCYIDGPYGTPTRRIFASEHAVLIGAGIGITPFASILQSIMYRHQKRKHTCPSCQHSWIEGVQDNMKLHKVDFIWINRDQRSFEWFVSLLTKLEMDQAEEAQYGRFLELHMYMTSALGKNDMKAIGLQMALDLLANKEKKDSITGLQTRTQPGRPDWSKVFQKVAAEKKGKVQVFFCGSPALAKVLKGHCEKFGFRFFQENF

Structure (SMILES)	z-score [1]	composite z-score [2]	z-score [3]	z-score [4]	z-score [5]	z-score [6]	z-score [7]	z-score [8]	z-score [9]	z-score [10]
O=C(NCC(F)(F)F)[C@@H]1c2ccccc2C(=O)N(Cc2cc(F)cc(C(F)(F)F)c2)[C@H]1c1ccc(CO)cc1	0.319 (inactive)	0.0494	1.71 (inactive)	-0.0966 (inactive)	1.24 (inactive)	0.449 (inactive)	0.286	0.898 (inactive)	-1.68 (inactive)	-1.17
[N-]=[N+]=Nc1ccccc1[C@@H]1OC(c2ccc(OCCCO)cc2)=N[C@]1(Cc1ccccc1)C(=O)NCC(O)CO (stereo not given in full)	0.792 (inactive)	0.665	31 (active)	28 (active)	2.32 (inactive)	6.87 (inactive)	-0.0152	-1.36 (inactive)	1.07 (inactive)	-0.606
O=C(CS)NCCCCCNC(=O)[C@@H]1C[C@@H]2C(=O)N3CCC[C@H]3C(=O)N2[C@@H]1c1cccc(OCCO)c1	-1.26 (inactive)	-0.781	2.76 (inactive)	0.465 (inactive)	-0.87 (inactive)	0.277 (inactive)	-0.645	1.97 (inactive)	0.231 (inactive)	-0.232
COc1cc2c(cc1OC)CN(C(=O)[C@@H]1[C@H]3C(=O)O[C@H](c4ccccc4)[C@H](c4ccccc4)N3[C@H](c3ccc(OCCO)cc3)[C@@]13C(=O)Nc1ccccc13)CC2	0.547 (inactive)	0.534	5.29 (inactive)	2.11 (inactive)	1.06 (inactive)	0.956 (inactive)	-0.0621	0.799 (inactive)	0.837 (inactive)	1.03
C=CCOC(=O)[C@H]1[C@@H]2C(=O)O[C@@H](c3ccccc3)[C@@H](c3ccccc3)N2[C@@H](c2ccc(OCCOC(=O)[C@@H]3C[C@@H]4C(=O)N[C@@H](CCCCN(C)C)C(=O)N4[C@@H]3c3ccc(O)cc3)cc2)[C@]12C(=O)Nc1ccccc12	-1.53 (inactive)	-0.0873	0.0625 (inactive)	0.249 (inactive)	3.35 (inactive)	0.251 (inactive)	-0.444	2.51 (inactive)	0.874 (inactive)	0.391
COCCCNC(=O)[C@]1(CCS(=O)(=O)c2ccccc2)N=C(c2ccc(OCCCO)cc2)O[C@@H]1c1ccccc1N=[N+]=[N-]	0.308 (inactive)	-0.0087	29.8 (active)	28.1 (active)	1.67 (inactive)	2.02 (inactive)	0.737	0.867 (inactive)	0.235 (inactive)	-0.901
O=C(NCC(F)(F)F)[C@@H]1c2ccccc2C(=O)N(Cc2ccccc2C(F)(F)F)[C@H]1c1ccc(CO)cc1	0.142 (inactive)	-0.0164	1.45 (inactive)	0.478 (inactive)	0.239 (inactive)	0.109 (inactive)	-0.537	0.536 (inactive)	0.0258 (inactive)	-0.284
COc1cccc(/C=C/C=O)c1	1.46 (inactive)	0.212	0.206 (inactive)	-0.11 (inactive)	-0.648 (inactive)	-0.0641 (inactive)	0.0159	-0.759 (inactive)	-0.228 (inactive)	0.985
COC(=O)c1c2oc(c1C(=O)OC)C(=O)N(Cc1ccccc1)Cc1cn(nn1)C[C@H](Cc1ccccc1)NC(=O)N[C@H](CO)CC2	0.959 (inactive)	-0.0942	1.67 (inactive)	0.393 (inactive)	-0.252 (inactive)	0.213 (inactive)	1.18	-1.13 (inactive)	1.06 (inactive)	-0.397
COc1ccc([Si](C)(C)[C@@H]2[C@@H](CCn3cc([C@H](O)c4ccccc4)nn3)O[C@]3(C(=O)N(Cc4ccc(N5CCC5=O)cc4)c4ccccc43)[C@H]2C)cc1	0.893 (inactive)	-0.696	18.8 (active)	4.31 (inactive)	1.66 (inactive)	1.19 (inactive)	0.759	0.193 (inactive)	1.08 (inactive)	1.7
COC(=O)c1nc2oc1CC[C@@H](CO)NC(=O)N(C)Cc1cnnn1C[C@H](Cc1ccccc1)NC2=O	2.17 (inactive)	-0.101	1.23 (inactive)	0.656 (inactive)	1.2 (inactive)	0.409 (inactive)	0.688	-0.524 (inactive)	1.35 (inactive)	0.371
Cc1ccc(S[C@]2(C(=O)NCC(F)(F)F)CC(=O)N(Cc3ccccc3)[C@@H]2c2ccc(CO)cc2I)cc1	-0.764 (inactive)	0.0355	4.23 (inactive)	0.283 (inactive)	0.173 (inactive)	0.279 (inactive)	-0.404	1.22 (inactive)	-1.33 (inactive)	0.776
COC(=O)[C@@]1(Cc2ccccc2)[C@H]2c3cc(C(=O)N(C)C)n(Cc4c(CO)[nH]cc(C)c4=O)c3C[C@H]2CN1C(=O)c1ccccc1	-1.16 (inactive)	0.0004	0.758 (inactive)	-0.16 (inactive)	0.338 (inactive)	0.248 (inactive)	-0.482	0.495 (inactive)	0.334 (inactive)	-1.91
CC(CO)N1C(=O)[C@@H]2[C@H]3C(=O)OCC=C[C@H]3OC23C=CCN(C(C)(C)C)C(=O)[C@@H]13 (stereo not given in full)	-0.771 (inactive)	-0.407	0.16 (inactive)	-0.0471 (inactive)	-0.0717 (inactive)	-0.23 (inactive)	-0.105	0.566 (inactive)	0.401 (inactive)	1.43
COc1ccc(CCN2C(=O)[C@@]3(Cc4ccccc42)c2ccccc2C(=O)N(Cc2ccccc2OC)[C@H]3c2ccc(CO)cc2)cc1	2.06 (inactive)	0.595	1.96 (inactive)	-0.373 (inactive)	-0.217 (inactive)	-1.29 (inactive)	3.17	0.348 (inactive)	-0.797 (inactive)	0.327
CC(C)(C)OC(=O)CC[C@]1(C(=O)NCc2ccccc2)N=C(c2ccc(OCCCO)cc2)O[C@H]1c1ccccc1CN=[N+]=[N-]	0.829 (inactive)	0.146	25.3 (active)	12.3 (active)	3.22 (inactive)	1.65 (inactive)	0.224	-0.174 (inactive)	-0.533 (inactive)	-1.47
